Assay [1] is described as follows: qHTS profiling for inhibitors of Plasmodium falciparum proliferation (AID 504749). Also: nearly all actives have a fitted effect of over 60% in size.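 As to activity, negative = inhibition: 0% = DMSO vehicle and full inhibition = artemisinin control.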 Conditions: P. falciparum in erythrocytes, SYBR Green DNA, 72 h, at 28.7 µM (top of the series). In short, it runs like this: (§1)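 Fluorescence of SYBR Green-bound parasite DNA, read at 485/535 nm, served as the growth measure. Infected erythrocytes were cultured with compound 72 h; artemisinin (0.29 uM) and DMSO wells defined the normalization range.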
(Quantitative high-throughput screening tests each substance at several concentrations.)

Another assay has as its system 3D7. The description is as above. Conditions: P. falciparum in erythrocytes, SYBR Green DNA, 72 h; series mostly up to 28.7 µM. The method, boiled down:
as §1

A further assay has as its system AA1029. The assay is described as above. To be noted: P. falciparum in erythrocytes, SYBR Green DNA, 72 h; series mostly up to 28.7 µM. In short, it runs like this: as §1
For the next assay, the system named is AS120. The assay is described as above. Conditions: P. falciparum in erythrocytes, SYBR Green DNA, 72 h; series mostly up to 28.7 µM. In short, it runs like this:
as §1

The test system of a further assay is ATS189. The description is as above. Conditions: P. falciparum in erythrocytes, SYBR Green DNA, 72 h; series mostly up to 28.7 µM. The method, boiled down: as §1
The next assay has as its system ATS95. The description is as above. To be noted: P. falciparum in erythrocytes, SYBR Green DNA, 72 h; series mostly up to 28.7 µM. The method, boiled down:
as §1

A further assay has as its system C2A. The description is as above. To be noted: P. falciparum in erythrocytes, SYBR Green DNA, 72 h; series mostly up to 28.7 µM. The method, boiled down: as §1
The next assay relates to CP185. The description is as above. Conditions: P. falciparum in erythrocytes, SYBR Green DNA, 72 h; series mostly up to 28.7 µM. In short, it runs like this:
as §1

A further assay deals with CP191. Described as above. To be noted: P. falciparum in erythrocytes, SYBR Green DNA, 72 h; series mostly up to 28.7 µM. The method, boiled down:
as §1

A further assay deals with CP192. The assay is described as above. Conditions: P. falciparum in erythrocytes, SYBR Green DNA, 72 h; series mostly up to 28.7 µM. The method, boiled down:
as §1

In another assay the test system is CP194. The assay is described as above. To be noted: P. falciparum in erythrocytes, SYBR Green DNA, 72 h; series mostly up to 28.7 µM. In short, it runs like this:
as §1

The test system of a further assay is CP201. Described as above. Conditions: P. falciparum in erythrocytes, SYBR Green DNA, 72 h; series mostly up to 28.7 µM. In short, it runs like this:
as §1

For another assay, the system named is CP203. Described as above. To be noted: P. falciparum in erythrocytes, SYBR Green DNA, 72 h; series mostly up to 28.7 µM. The method, boiled down:
as §1

A further assay concerns CP211. Described as above. To be noted: P. falciparum in erythrocytes, SYBR Green DNA, 72 h; series mostly up to 28.7 µM. The method, boiled down:
as §1

A further assay deals with CP215. The description is as above. Conditions: P. falciparum in erythrocytes, SYBR Green DNA, 72 h; series mostly up to 28.7 µM. In short, it runs like this: as §1
Another assay relates to 7G8. Described as above. Conditions: P. falciparum in erythrocytes, SYBR Green DNA, 72 h; series mostly up to 28.7 µM. The method, boiled down: as §1

Results filed as inconclusive are left out. A number with no mark means an inactive call. Calls of active or inactive are those of the source. Calls follow the shape of the dose curve; as a rule, active = well fitted inhibition curve with a large enough effect; inconclusive = small, poorly fitted or top-dose-only effect; inactive = flat fitted curve, though single readings scatter.
Potency is read from the fitted curve at half-maximal effect.

For `Nc1ccc(S(=O)(=O)c2ccc(N)cc2)cc1`, the activity, negative = inhibition in [1] (parasite line A) was 2.8%; in [1] (parasite line B), 7.07%. For the same molecule, the Potency result with 3D7, in the assay with AA1029, in the assay with AS120, in the assay on ATS189, in the assay on ATS95 and in the assay on C2A was “inactive” in each case. For the same molecule, the Potency entry in the assay on CP185, with CP203 and in the assay with CP215 was “inactive” each time. Moreover, the result in the assay with CP191, in the assay on CP192, with CP194, in the assay on CP201 and in the assay on CP211 was inactive.
Turning to `CC(=O)OC[C@H]1O[C@@](COC(C)=O)(O[C@H]2O[C@H](COC(C)=O)[C@@H](OC(C)=O)[C@H](OC(C)=O)[C@H]2OC(C)=O)[C@@H](OC(C)=O)[C@@H]1OC(C)=O`, in [1] (parasite line B), the activity, negative = inhibition was 21.3%. In addition, the Potency result with 3D7, in the assay on 7G8, with AA1029, in the assay with C2A, with CP203 and in the assay on CP215 was “inactive” in each case. Also, the outcome in the assay with CP192, in the assay on CP194, in the assay on CP201 and with CP211 was inactive.
For the molecule `CCN1CC(CCN2CCOCC2)C(c2ccccc2)(c2ccccc2)C1=O` (configuration not stated), the activity, negative = inhibition in [1] (parasite line A) was 10.7%; in [1] (parasite line B), -5.11%. In addition, the Potency entry with 3D7, in the assay with AS120, in the assay on ATS95, in the assay on C2A, in the assay with CP185 and in the assay on CP215 was “inactive” each time. Also, the outcome with CP191, in the assay on CP192, with CP194, in the assay on CP201 and in the assay on CP211 was inactive.
`Nc1c2c(nc3c1CCC3)CCCC2`: in the assay with 7G8, the Potency is 11.2 µM (active).
As to `OCC(O)CS` (configuration not stated), the activity, negative = inhibition in assay [1] (parasite line A) was 2.38%. In addition, the Potency result in the assay with 3D7, with 7G8, in the assay on AA1029, with AS120, in the assay on ATS189 and with ATS95 was “inactive” each time. In addition, the Potency entry in the assay on C2A, in the assay with CP185 and in the assay with CP215 was “inactive” in each case. Moreover, the molecule was classed as inactive in the assay on CP191, in the assay with CP192, with CP194, in the assay on CP201 and in the assay on CP211.
`CCN(CC)CCOC(=O)C(c1ccccc1)c1ccccc1`: the activity, negative = inhibition in assay [1] (parasite line A) is -8.73%; in assay [1] (parasite line B) it was -12.1%. In addition, the Potency result with 3D7, in the assay with AA1029, in the assay on AS120, with ATS189, with ATS95 and with C2A was “inactive” in each case. Further, the Potency entry in the assay on CP185, in the assay on CP203 and in the assay on CP215 was “inactive” each time. Further, the result with CP191, in the assay with CP192, with CP194, with CP201 and in the assay on CP211 was inactive.
Turning to `NC(=O)CCCCC1CCSS1` (configuration not stated), the activity, negative = inhibition was -3.84% in [1] (parasite line A) and -4.11% in [1] (parasite line B). For the same molecule, the Potency entry with 3D7, with AA1029, in the assay on ATS95, with C2A, in the assay with CP185 and in the assay with CP203 was “inactive” each time. For the same molecule, the molecule was classed as inactive in the assay on CP191, in the assay with CP192, with CP194, in the assay on CP201 and in the assay with CP211.
Regarding `Cc1cc(OI)c(C(C)C)cc1-c1cc(C(C)C)c(OI)cc1C`, the Potency with 7G8 was 7.94 µM (active). For the same molecule, the Potency entry in the assay on CP185 and in the assay on CP203 was “inactive” in each case. In addition, the outcome with CP194, with CP201 and in the assay on CP211 was inactive.
As to `CCCCCC(C)N` (configuration not stated), the activity, negative = inhibition in [1] (parasite line B) was -25.4%. For the same molecule, the Potency in the assay on 7G8 was 10 µM (active). For the same molecule, the Potency result with ATS95, in the assay on C2A, in the assay with CP185 and with CP215 was “inactive” in each case. Moreover, the molecule was called inactive in the assay on CP192, in the assay with CP194, in the assay with CP201 and in the assay with CP211.
On to `Cc1[nH]c(C)c(Cl)c(=O)c1Cl`, for which the Potency with 7G8 is 11.2 µM (active). In addition, the Potency entry in the assay with AA1029, in the assay on AS120, with ATS189, with ATS95, with C2A and in the assay on CP185 was “inactive” in each case. The Potency result in the assay with CP215 is “inactive”. The outcome with CP192 and in the assay with CP194 was inactive.
Take `O=C1c2ccccc2C(=O)C1c1ccc(Br)cc1`: the Potency in the assay with 3D7 and with 7G8 was 11.2 µM (active) throughout. Also, the Potency result in the assay on AS120, in the assay on ATS189, in the assay with C2A and in the assay on CP185 was “inactive” in each case. The call with CP192, in the assay with CP194, in the assay with CP201 and in the assay on CP211 was inactive.
Take `O=C1c2cccc(O)c2C(=O)c2c(O)cccc21`: the activity, negative = inhibition in [1] (parasite line A) was -0.153%; in assay [1] (parasite line B), 3.79%. Further, the Potency result in the assay on 3D7, in the assay on AA1029, in the assay on AS120, with ATS189, in the assay with ATS95 and in the assay with C2A was “inactive” throughout. The Potency entry with CP185 and in the assay with CP215 was “inactive” in each case. The call in the assay on CP191, in the assay on CP192, with CP194, in the assay with CP201 and in the assay with CP211 was inactive.
Take `C[C@H]1COc2c(C3(N)CC3)c(F)cc3c(=O)c(C(=O)O)cn1c23`: the activity, negative = inhibition is -1.84% in assay [1] (parasite line A) and -23.2% in [1] (parasite line B). Also, the Potency entry with 7G8, in the assay on AA1029, in the assay with AS120, with ATS189, with ATS95 and with C2A was “inactive” throughout. The Potency entry with CP185 and in the assay with CP215 was “inactive” each time. Moreover, the outcome in the assay on CP191, with CP192, with CP194, in the assay with CP201 and in the assay on CP211 was inactive.
Turning to `Cc1cc(O)cc(C)c1Cl`, the activity, negative = inhibition in [1] (parasite line A) was -2.51%; in [1] (parasite line B), -4.56%. The Potency result with 3D7, in the assay with AA1029, in the assay on AS120, in the assay on C2A, with CP185 and in the assay on CP203 was “inactive” throughout. In addition, the Potency entry in the assay on CP215 is “inactive”. For the same molecule, in the assay with 7G8, the Potency is 10 µM (active). The result in the assay on CP192, in the assay on CP194, with CP201 and in the assay on CP211 was inactive.
As for `CN1C[C@@H]2C[C@H]1CN2c1cc2c(cc1F)c(=O)c(C(=O)O)cn2C1CC1`, in the assay with CP192, the call was inactive.
Consider `CC(=O)N[C@@H](Cc1ccc(O)cc1)C(=O)O`, for which the values for the activity, negative = inhibition in assay [1] (parasite line A) and in assay [1] (parasite line B) were 9.07% and 9.16%, respectively. The Potency entry in the assay with 3D7, in the assay on AA1029, in the assay on AS120, with ATS189, with ATS95 and in the assay on C2A was “inactive” throughout. For the same molecule, the Potency result in the assay with CP185, in the assay on CP203 and in the assay with CP215 was “inactive” throughout. The outcome with CP191, in the assay with CP192, in the assay on CP194, with CP201 and in the assay with CP211 was inactive.

The values above are taken from PubChem BioAssay (NCATS).
